Among all 94,000 compounds or so, about 2,100 (2.2%) were called active. No stated cut-off is given here; in the data, active means activity change below about -80%; inconclusive means no clear call, values can overlap the other calls; inactive means above that. What follows is part of a selection rich in actives, with near analogues and random picks from the rest.

The nature of this assay: Dd2 malaria parasite growth inhibition – SYBR Green fluorescence, single dose replicates, primary screen (AID 1159554). As to conditions: P. falciparum Dd2 growth, 72 h, at 10 µM, stronger effect = lower value.
Turning to `COc1ccc2c3c([nH]c2c1)[C@@H](CO)N(C(=O)c1ccccc1)CC31CCN(Cc2cccnc2)CC1`, the activity change was -47.6% (inactive).
For `CCCNC(=O)NC[C@H]1[C@H](c2ccc(C3=CCCCC3)cc2)[C@H](CO)N1C(C)=O` the value was -9.89% (inactive).
For `C/C=C/c1ccccc1[C@@H]1[C@@H](C#N)N(c2nc(CC)cs2)[C@@H]1CO` the value was -18.3% (inactive).
Take `O=C(Nc1ccc(F)cc1)N[C@H]1CC[C@H](CCn2cc(C3(O)CCCC3)nn2)O[C@@H]1CO`: the activity change is -25.8% (inactive).
Then `CCS(=O)(=O)N1CC2(C1)CN(S(=O)(=O)c1ccccc1)[C@H](CO)c1c2c2ccc(OC)cc2n1C`, with -29.8% (inactive); and `COc1ccc2c3c(n(C)c2c1)[C@H](CO)NCC31CN(Cc2cc(F)ccc2F)C1`, with 23% (inactive).
Then `O=C(C[C@@H]1CC[C@H]2[C@@H](COC[C@@H](O)CN2CC2CC2)O1)NCc1ccc(Cl)cc1`, with -0.915% (inactive); and `COc1ccc(C#Cc2ccc3c(c2)O[C@@H](CN(C)C(=O)Nc2cccc(OC)c2)[C@H](C)CN([C@H](C)CO)S3(=O)=O)cc1`, with -89.8% (active); and `COc1ccc2c3c([nH]c2c1)[C@H](CO)N(C(=O)Nc1ccc(F)cc1)CC31CCN(C(=O)c2ccccn2)CC1`, with -79.3% (inactive).
Regarding `O=C(C[C@@H]1CC[C@@H]2[C@H](COC[C@H](O)CN2S(=O)(=O)c2ccccc2F)O1)NCc1ccccc1F`, the activity change was 0.606% (inactive).
With `CCC(=O)N1C[C@@H](C)[C@H](OC)CN(C)C(=O)c2ccc(NC(=O)C3CCOCC3)cc2OC[C@@H]1C`, the activity change is -9.88% (inactive).
For `C[C@@H]1CN([C@@H](C)CO)C(=O)c2cccc(NS(=O)(=O)c3cccs3)c2O[C@@H]1CN(C)CC1CC1` the value was 18.4% (inactive); for `C[C@@H]1CN([C@@H](C)CO)C(=O)c2c(c3ccccc3n2C)-c2ccccc2CO[C@@H]1CN(C)S(=O)(=O)CC(F)(F)F`, 20.5% (inactive); for `COc1ccc2c3c([nH]c2c1)[C@@H](CO)N(C(=O)Cc1ccccc1)CC31CCN(C)CC1`, -55.8% (inactive).
As for `Cc1ccc(S(=O)(=O)Nc2ccc3c(c2)CC(=O)N([C@@H](C)CO)C[C@H](C)[C@H](CN(C)Cc2ccc(C(=O)Nc4ccccc4N)cc2)O3)cc1`, the activity change was -86.6% (active).
Take `CCCN(C)C[C@@H]1OCCCC[C@@H](C)Oc2ccc(NC(=O)Nc3ccc(C(F)(F)F)cc3)cc2C(=O)N([C@H](C)CO)C[C@H]1C`: the activity change is -75.7% (inactive).
For `C[C@@H](NC(=O)C[C@H]1CC[C@H]2[C@@H](COC[C@@H](O)CN2C(=O)Nc2ccccc2)O1)c1ccccc1`, the activity change was 8.13% (inactive).
Then `Cc1ccc(S(=O)(=O)Nc2ccc3c(c2)C(=O)N([C@@H](C)CO)C[C@@H](C)[C@@H](CN(C)Cc2ccc(C(=O)Nc4ccccc4N)cc2)O3)cc1`, with -61.1% (inactive); and `COc1ccc2c3c(n(C)c2c1)[C@@H](CO)N(Cc1ccccc1)CC31CN(C(=O)C2CC2)C1`, with -20.3% (inactive); and `COCC(=O)Nc1ccc2c(c1)OC[C@H](C)N(C(=O)c1cnccn1)C[C@@H](C)[C@@H](OC)CN(C)C2=O`, with -61.6% (inactive).
As to `CCCNC(=O)N1CC2(CCN(Cc3ccc(F)cc3)CC2)c2c([nH]c3cc(OC)ccc23)[C@@H]1CO`, the activity change is -77.7% (inactive).
With `COc1ccc(S(=O)(=O)N2CCCCN3[C@H](C2)[C@H](c2ccc(C#CCC(C)C)cc2)[C@@H]3CO)cc1`, the activity change was 2.68% (inactive).
Regarding `Cc1noc(C)c1NC(=O)N(C)C[C@@H]1Oc2cc(Br)ccc2S(=O)(=O)N([C@@H](C)CO)C[C@H]1C`, the activity change was 12.9% (inactive).
For `Cc1ccc(-c2ccccc2[C@H]2[C@@H](C#N)N(c3ncc(-c4ccccc4)s3)[C@@H]2CO)cc1` the value was -65.2% (inactive); for `C[C@@H]1CN([C@H](C)CO)C(=O)Cc2cc(NC(=O)Nc3ccccc3)ccc2O[C@H]1CN(C)Cc1ccc(Cl)c(Cl)c1`, -5.47% (inactive); for `CO[C@@H]1CN(C)C(=O)c2cc(NC(=O)Nc3cc(F)ccc3F)ccc2OC[C@@H](C)N(C)C[C@H]1C`, -36.8% (inactive).
Then `C[C@@H]1CN([C@H](C)CO)C(=O)Cc2cc(NC(=O)Nc3ccc4c(c3)OCO4)ccc2O[C@@H]1CN(C)Cc1ccc(C(=O)Nc2ccccc2N)cc1`, with -76.5% (inactive); and `CCC(=O)Nc1ccc2c(c1)C(=O)N(C)C[C@H](OC)[C@H](C)CN(Cc1ccccc1F)[C@H](C)CO2`, with -27.5% (inactive).
Take `COc1ccc2c3c(n(C)c2c1)[C@H](CO)NCC31CN(S(=O)(=O)c2cccc(C)c2)C1`: the activity change was 21.6% (inactive).
Then `CCCNC(=O)Nc1ccc2c(c1)C(=O)N(C)C[C@@H](OC)[C@H](C)CN(CCC)[C@@H](C)CO2`, with 21.3% (inactive); and `COc1ccc(S(=O)(=O)N2CCCCN3[C@@H](CO)[C@@H](c4ccc(C#CCC(C)C)cc4)[C@@H]3C2)cc1`, with -87.6% (active).
Then `CC(=O)N(C)C[C@H]1Oc2cc(C#Cc3ccccc3F)ccc2S(=O)(=O)N([C@H](C)CO)C[C@@H]1C`, with -24.1% (inactive).
Then `C[C@H](CO)N1C[C@H](C)[C@@H](CN(C)C(=O)c2ccncc2)Oc2cc(C3=CCCCC3)ccc2S1(=O)=O`, with -11.8% (inactive); and `C[C@H]1CN([C@@H](C)CO)C(=O)Cc2cc(NS(=O)(=O)c3ccccc3)ccc2O[C@H]1CN(C)Cc1ccc(C(=O)Nc2ccccc2N)cc1`, with -77.2% (inactive).
For the molecule `C[C@H](CO)N1C[C@H](C)[C@H](CN(C)Cc2ccc(Oc3ccccc3)cc2)Oc2c(NC(=O)CCCCCC(=O)Nc3ccccc3N)cccc2C1=O`, the activity change is -92.5% (active).
Then `C[C@H](O)C#Cc1ccc2c(c1)O[C@H](CN(C)C(=O)C1CC1)[C@@H](C)CN([C@H](C)CO)S2(=O)=O`, with 46.3% (inactive); and `COc1ccc(S(=O)(=O)N(C)C[C@H]2Oc3c(NC(=O)CCCCCC(=O)Nc4ccccc4N)cccc3C(=O)N([C@H](C)CO)C[C@H]2C)cc1`, with -89.5% (active).
In the case of `CCS(=O)(=O)N1CC(=O)N2[C@H](CO)[C@@H](c3ccc(C#CC4CCCC4)cc3)[C@@H]2C1`, the activity change was -15.8% (inactive).
For `C[C@H](CO)N1C[C@H](C)[C@@H](CN(C)S(C)(=O)=O)OCCCC[C@H](C)Oc2ccc(NC(=O)Nc3ccc(C(F)(F)F)cc3)cc2C1=O`, the activity change was 30.4% (inactive).
For `C[C@H](CO)N1C[C@H](C)[C@H](CN(C)Cc2ccc(Cl)c(Cl)c2)OCCCC[C@H](C)Oc2ccc(NC(=O)NC3CCCCC3)cc2C1=O` the value was -14.4% (inactive); for `COc1ccc(S(=O)(=O)N(C)C[C@@H]2OCc3ccccc3-c3ccccc3C(=O)N([C@@H](C)CO)C[C@@H]2C)cc1`, -71.4% (inactive).
Then `C[C@@H]1CN([C@@H](C)CO)S(=O)(=O)c2ccc(/C=C/c3ccccc3)cc2O[C@H]1CN(C)C(=O)C1CC1`, with -88.7% (active).
Regarding `COc1ccc(C#Cc2ccc([C@H]3[C@@H](CO)N4CCCCN(C(=O)Nc5ccccc5)C[C@H]34)cc2)cc1`, the activity change was -69.3% (inactive).
For the molecule `O=C(C[C@@H]1C[C@@H]2c3cc(NC(=O)c4ccc5c(c4)OCO5)ccc3O[C@@H]2[C@H](CO)O1)NCCc1ccccc1`, the activity change was -3.19% (inactive).
With `COc1ccc(NC(=O)N(C)C[C@H]2OCCCC[C@H](C)Oc3ccc(NS(=O)(=O)c4ccc(Cl)cc4)cc3C(=O)N([C@@H](C)CO)C[C@H]2C)cc1`, the activity change is -68.7% (inactive).
For `C[C@@H]1CN([C@@H](C)CO)C(=O)c2cccc(NC(=O)c3ccc(-c4nccs4)cc3)c2O[C@H]1CN(C)Cc1ccc(Cl)c(Cl)c1` the value was -90.3% (active); for `Cc1ccc(S(=O)(=O)N2C[C@@H](O)COC[C@@H]3O[C@H](CC(=O)NCCCN(C)C)CC[C@H]32)cc1`, -1.46% (inactive); for `CCC(=O)N1CCC2(CC1)CN(Cc1cccc(OC)c1)[C@@H](CO)c1[nH]c3cc(OC)ccc3c12`, -89.5% (active).
For `N#C[C@@H]1[C@H](c2ccccc2-c2ccc(F)cc2)[C@@H](CO)N1c1ncc(-c2ccccc2)s1` the value was 27.4% (inactive); for `C[C@H]1CN([C@@H](C)CO)C(=O)c2c(c3ccccc3n2C)-c2ccccc2CO[C@H]1CN(C)S(=O)(=O)c1ccc(C#N)cc1`, -85.2% (active).
For `COc1cccc(CNC(=O)C[C@@H]2CC[C@@H]3[C@H](COc4ccc(NC(C)=O)cc4C(=O)N3C)O2)c1` the value was -0.731% (inactive); for `COc1ccc2c3c(n(C)c2c1)[C@H](CO)N(C(=O)CC1CC1)CC31CCN(Cc2nccs2)CC1`, -91.8% (active).
`C[C@H](CO)N1C[C@H](C)[C@@H](CN(C)C(=O)Nc2ccccc2)Oc2c(NC(=O)CCCCCC(=O)Nc3ccccc3N)cccc2C1=O`: the activity change is -26.6% (inactive).
For the molecule `C[C@@H]1CCCCO[C@H](CN(C)S(=O)(=O)c2cccs2)[C@@H](C)CN([C@@H](C)CO)C(=O)c2cc(NC(=O)NC3CCCCC3)ccc2O1`, the activity change was -76% (inactive).
For `Cc1noc(C)c1S(=O)(=O)Nc1ccc2c(c1)C(=O)N([C@@H](C)CO)C[C@H](C)[C@H](CN(C)Cc1ccc(C(=O)Nc3ccccc3N)cc1)O2` the value was -52.6% (inactive); for `CNC[C@@H]1OCCCC[C@H](C)Oc2ccc(NC(=O)Nc3ccccc3)cc2C(=O)N([C@H](C)CO)C[C@H]1C`, 31% (inactive); for `COc1ccccc1NC(=O)N1C[C@H]2[C@@H](c3ccccc31)[C@@H](CO)N2C(=O)C1CCCC1`, -11.4% (inactive).
For `C/C=C/c1ccc2c(c1)[C@H]1[C@H](CCN1S(=O)(=O)c1cn(C)cn1)[C@H](CO)N2` the value was -1.2% (inactive); for `C[C@@H]1CN([C@H](C)CO)C(=O)c2c(c3ccccc3n2C)-c2ccccc2CO[C@@H]1CN(C)Cc1ccc(F)cc1`, -64.4% (inactive).
For `C[C@@H]1CCCCO[C@H](CN(C)C(=O)Nc2cccc3ccccc23)[C@@H](C)CN([C@H](C)CO)C(=O)c2cc(NC(=O)Nc3ccc4c(c3)OCO4)ccc2O1` the value was -49.2% (inactive).
Turning to `CO[C@H](CN(C)C(=O)c1cnccn1)[C@@H](C)CN([C@@H](C)CO)S(=O)(=O)c1ccc(C)cc1`, the activity change was 25.3% (inactive).
Then `COc1ccc2c3c([nH]c2c1)[C@@H](CO)N(C(=O)NC(C)C)CC31CCN(C(=O)c2ccccn2)CC1`, with -13% (inactive); and `C[C@@H]1CN([C@H](C)CO)C(=O)Cc2cc(NC(=O)Nc3ccc4c(c3)OCO4)ccc2O[C@H]1CN(C)Cc1ccc(C(=O)O)cc1`, with 21.4% (inactive); and `C[C@@H]1CCCCO[C@@H](CN(C)C(=O)Nc2cccc3ccccc23)[C@H](C)CN([C@H](C)CO)C(=O)c2cc(NC(=O)NC3CCCCC3)ccc2O1`, with -62.1% (inactive).
With `CCCNC(=O)N1C[C@H]2[C@@H](c3ccccc31)[C@@H](CO)N2C(=O)NCCC`, the activity change is -1.9% (inactive).
Then `CCS(=O)(=O)Nc1ccc2c(c1)C(=O)N(C)[C@@H]1CC[C@H](CC(=O)N3CCCCC3)O[C@@H]1CO2`, with 6.13% (inactive); and `C[C@@H]1CN([C@@H](C)CO)C(=O)c2cc(NS(=O)(=O)c3ccccc3)ccc2O[C@@H]1CN(C)Cc1ccc(C(=O)Nc2ccccc2N)cc1`, with -83.2% (active).
